In PubChem BioAssay (NCI):
About 79,000 compounds went through this panel and 15% of them were active in at least one assay; those are over-represented in the sample as a whole. Active and inactive are the calls of the source. No stated cut-off is given here; in the data, active means growth inhibition above about 70%; inactive means the rest.

Assays:
[1] = NCI Yeast Anticancer Drug Screen. Data for the rad52 strain (AID 147);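 further: 0% = growth of vehicle-treated control cultures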; details: S. cerevisiae rad52 mutant growth inhibition, hits give high values
Outline: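 Growth of repair-deficient yeast cells was compared between compound-treated and vehicle-treated cultures to give percent inhibition.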

[2] = NCI Yeast Anticancer Drug Screen. Data for the wt1 strain (AID 149);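 further: 0% = growth of vehicle-treated wt1 cultures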; details: S. cerevisiae wt1 strain (SPY 50644) growth inhibition, hits give high values
Outline: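 Growth inhibition read against vehicle controls after compound exposure of the wt1 yeast strain.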

[3] = NCI Yeast Anticancer Drug Screen. Data for the rad50EPP+ strain (AID 151);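 further: 0% = growth of vehicle-treated control cultures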; details: S. cerevisiae rad50 mutant strain, hits give high values
Outline: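 Measured: growth inhibition of rad50EPP+ yeast. Reference: vehicle-treated controls. Screen uses strains with defined genetic alterations in DNA damage repair or cell cycle control.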

[4] = NCI Yeast Anticancer Drug Screen. Data for the mgt1 strain (AID 153); details: S. cerevisiae mgt1 mutant growth inhibition, hits give high values
Outline: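 Compounds were applied to mgt1 mutant yeast, and growth was then compared against vehicle-treated control cultures to give percent inhibition.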

[5] = NCI Yeast Anticancer Drug Screen. Data for the rad50 strain (AID 155);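 further: 0% = growth of vehicle-only cultures of the same strain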; details: S. cerevisiae rad50 strain growth inhibition, hits give high values
Outline: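 Readout: growth inhibition relative to vehicle-treated cultures. Compound exposure was carried out in a genetically defined yeast strain deficient in DNA damage repair.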

[6] = NCI Yeast Anticancer Drug Screen. Data for the mec2-1 strain (AID 157); details: S. cerevisiae mec2-1 strain, hits give high values
Outline: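 Compounds were applied to mec2-1 yeast cells. Their growth was then compared with that of vehicle-treated cultures to give growth inhibition.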

[7] = NCI Yeast Anticancer Drug Screen. Data for the sgs1 mgt1 strain (AID 161);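 further: 0% = growth of cultures given vehicle only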; details: S. cerevisiae sgs1 mgt1 strain, hits give high values
Outline: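 Growth of a repair-deficient yeast mutant was monitored after compound treatment and expressed as inhibition relative to vehicle-treated cultures.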

[8] = NCI Yeast Anticancer Drug Screen. Data for the CLN2oe strain (AID 163);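 further: 0% = growth of vehicle-only control cultures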; details: S. cerevisiae CLN2oe strain, hits give high values
Outline: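 Cells of an engineered yeast line with disturbed cell-cycle regulation are treated with compound. Inhibition of growth is then calculated relative to the vehicle-treated reference.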

[9] = NCI Yeast Anticancer Drug Screen. Data for the cln2 rad14 strain (AID 165);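 further: 0% = growth equal to vehicle treated cultures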; details: S. cerevisiae cln2 rad14 strain, hits give high values
Outline: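 Strain: cln2 rad14 yeast, altered in cell cycle control and DNA damage repair. Read-out: growth inhibition vs vehicle.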

[10] = NCI Yeast Anticancer Drug Screen. Data for the bub3 strain (AID 167); details: S. cerevisiae bub3 mutant strain, hits give high values
Outline: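 Readout: yeast growth inhibition, expressed relative to vehicle-only wells. The test organism is a mutant strain from a panel with lesions in DNA repair or checkpoint genes.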

[11] = NCI Yeast Anticancer Drug Screen. Data for the wt2 strain (AID 169);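 further: 0% = growth of vehicle-treated yeast cultures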; details: S. cerevisiae wt2 strain growth inhibition, hits give high values
Outline: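 Growth of compound-treated yeast is measured and expressed as inhibition relative to vehicle-only controls.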

[12] = NCI Yeast Anticancer Drug Screen. Data for the mlh1 strain (AID 171);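 further: 0% = growth of vehicle-treated control cultures of the same strain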; details: S. cerevisiae mlh1 strain growth inhibition, hits give high values
Outline: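 Test agents were incubated with yeast bearing a defined DNA damage repair or cell cycle control alteration; values are growth inhibition normalised to vehicle-treated cultures.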

[13] = NCI Yeast Anticancer Drug Screen. Data for the sgs1 strain (AID 173);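 further: 0% = growth of vehicle-only control cultures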; details: S. cerevisiae sgs1 mutant, hits give high values
Outline: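 Strain with an altered DNA repair or cell cycle pathway exposed to compound. Growth then measured. Value = inhibition versus vehicle control.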

[14] = NCI Yeast Anticancer Drug Screen. Data for the mlh1 rad18 strain (AID 175); details: S. cerevisiae mlh1 rad18 strain growth inhibition, hits give high values
Outline: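 A repair-deficient yeast strain is exposed to test compound, and growth is scored relative to vehicle-treated controls.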

[15] = NCI Yeast Anticancer Drug Screen. Data for the rad18 strain (AID 177); details: S. cerevisiae rad18 mutant growth inhibition, hits give high values
Outline: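 DNA-repair-defective yeast; compound treatment; growth inhibition scored against vehicle.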

[16] = NCI Yeast Anticancer Drug Screen. Data for the rad14 strain (AID 159);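 further: 0% = growth of vehicle-treated control cultures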; details: S. cerevisiae rad14 strain growth inhibition, hits give high values
Outline: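 Growth inhibition vs vehicle controls; genetically altered yeast strain (DNA damage repair defect) treated with test compounds.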

[17] = at 5.0 µM (retest, dose inferred, filed as 0.5)
[18] = at 50.0 µM (retest, dose inferred, filed as 5.0)

Measured: growth inhibition

CNC(=O)OCc1c(COC(=O)NC)c(-c2ccc(-c3ccccc3)cc2)n(C)c1C
active: [5]; [18] 85% | [5]; at 100.0 µM 70% | [14]; [18] 75%
inactive: [1]; at 1.2 µM -36% | [1]; at 3.7 µM -41% | [1]; at 11.0 µM -27% | [1]; at 33.0 µM 26% | [1]; at 100.0 µM 68% | [2]; at 1.2 µM -7% | [2]; at 3.7 µM -16% | [2]; at 11.0 µM -12% | [2]; at 33.0 µM 10% | [2]; at 100.0 µM 23% | [3]; at 1.2 µM -33% | [3]; at 3.7 µM -31% | [3]; at 11.0 µM -28% | [3]; at 33.0 µM -14% | [3]; at 100.0 µM -1% | [4]; at 1.2 µM -11% | [4]; at 3.7 µM -5% | [4]; at 11.0 µM -6% | [4]; at 33.0 µM 2% | [4]; at 100.0 µM 10% | [5]; at 1.2 µM -46% | [5]; at 3.7 µM -15% | [5]; [17] 25% | [5]; at 11.0 µM -26% | [5]; at 33.0 µM 16% | [5]; at 50.0 µM 64% | [6]; at 1.2 µM -17% | [6]; at 3.7 µM -18% | [6]; [17] 16% | [6]; at 11.0 µM 3% | [6]; at 33.0 µM -8% | [6]; [18] 46% | [6]; at 50.0 µM 13.4% | [6]; at 100.0 µM 1% | [7]; [17] -5% | [7]; [18] 25% | [7]; at 50.0 µM -2.7% | [8]; at 1.2 µM -29% | [8]; at 3.7 µM -2% | [8]; at 11.0 µM -20% | [8]; at 33.0 µM -5% | [8]; at 100.0 µM -9% | [9]; [17] 24% | [9]; [18] 56% | [9]; at 50.0 µM -6.8% | [10]; at 1.2 µM -10% | [10]; at 3.7 µM -15% | [10]; [17] -8% | [10]; at 11.0 µM -15% | [10]; at 33.0 µM 0% | [10]; [18] 23% | [10]; at 50.0 µM -13.5% | [10]; at 100.0 µM -1% | [11]; at 1.2 µM -30% | [11]; at 3.7 µM -29% | [11]; at 11.0 µM -15% | [11]; at 33.0 µM -27% | [11]; at 100.0 µM 23% | [12]; at 1.2 µM -1% | [12]; at 3.7 µM 10% | [12]; at 11.0 µM -11% | [12]; at 33.0 µM 11% | [12]; at 100.0 µM -1% | [13]; at 1.2 µM -26% | [13]; at 3.7 µM -25% | [13]; at 11.0 µM -32% | [13]; at 33.0 µM -26% | [13]; at 100.0 µM 59% | [14]; [17] 24% | [14]; at 50.0 µM 58.8% | [15]; at 1.2 µM -25% | [15]; at 3.7 µM -42% | [15]; at 11.0 µM -61% | [15]; at 33.0 µM -42% | [15]; at 100.0 µM 52%

O=C(Nc1ccccc1)OCCc1ccc(Cl)c(Cl)c1
active: [5]; [18] 74% | [5]; at 50.0 µM 86.7% | [6]; at 50.0 µM 95.3% | [7]; at 50.0 µM 75.8% | [9]; [18] 85% | [9]; at 50.0 µM 86% | [10]; at 33.0 µM 75% | [10]; [18] 83% | [10]; at 50.0 µM 90.2%
inactive: [1]; at 1.2 µM 0% | [1]; at 3.7 µM 10% | [1]; at 11.0 µM 20% | [1]; at 33.0 µM 20% | [1]; at 100.0 µM 52% | [2]; at 1.2 µM -4% | [2]; at 3.7 µM -7% | [2]; at 11.0 µM -9% | [2]; at 33.0 µM 16% | [2]; at 100.0 µM 8% | [3]; at 1.2 µM 7% | [3]; at 3.7 µM 26% | [3]; at 11.0 µM 39% | [3]; at 33.0 µM 29% | [3]; at 100.0 µM 30% | [5]; at 1.2 µM -2% | [5]; at 3.7 µM 13% | [5]; [17] 0% | [5]; at 11.0 µM 29% | [5]; at 33.0 µM 66% | [5]; at 100.0 µM 51% | [6]; at 1.2 µM -3% | [6]; at 3.7 µM -4% | [6]; [17] 0% | [6]; at 11.0 µM -3% | [6]; at 33.0 µM 20% | [6]; [18] 65% | [6]; at 100.0 µM 47% | [16]; at 1.2 µM -5% | [16]; at 3.7 µM 1% | [16]; at 11.0 µM 15% | [16]; at 33.0 µM 31% | [16]; at 100.0 µM 53% | [7]; [17] 8% | [7]; [18] 54% | [8]; at 1.2 µM -8% | [8]; at 3.7 µM -4% | [8]; at 11.0 µM 26% | [8]; at 33.0 µM 53% | [8]; at 100.0 µM 58% | [9]; [17] -8% | [10]; at 1.2 µM -1% | [10]; at 3.7 µM 2% | [10]; [17] 6% | [10]; at 11.0 µM 37% | [10]; at 100.0 µM 52% | [11]; at 1.2 µM -7% | [11]; at 3.7 µM -6% | [11]; at 11.0 µM 5% | [11]; at 33.0 µM 24% | [11]; at 100.0 µM 8% | [12]; at 1.2 µM -3% | [12]; at 3.7 µM 2% | [12]; at 11.0 µM 22% | [12]; at 33.0 µM 46% | [12]; at 100.0 µM 46% | [13]; at 1.2 µM -19% | [13]; at 3.7 µM -9% | [13]; at 11.0 µM 2% | [13]; at 33.0 µM 22% | [13]; at 100.0 µM 47% | [14]; [17] 1% | [14]; [18] 60% | [14]; at 50.0 µM 58.9% | [15]; at 1.2 µM -4% | [15]; at 3.7 µM 7% | [15]; at 11.0 µM 17% | [15]; at 33.0 µM 45% | [15]; at 100.0 µM 53%
